Each compound was assayed against T1, Aspartate--tRNA(Asp/Asn) ligase (Mycobacterium tuberculosis (strain ATCC 25618 / H37Rv)) (UniProt P9WFW3) (assay: Assay for Asp RNA synthetase-1 from Mycobacterium tuberculosis). Conditions: 30 µM.
T1 sequence (whole entry): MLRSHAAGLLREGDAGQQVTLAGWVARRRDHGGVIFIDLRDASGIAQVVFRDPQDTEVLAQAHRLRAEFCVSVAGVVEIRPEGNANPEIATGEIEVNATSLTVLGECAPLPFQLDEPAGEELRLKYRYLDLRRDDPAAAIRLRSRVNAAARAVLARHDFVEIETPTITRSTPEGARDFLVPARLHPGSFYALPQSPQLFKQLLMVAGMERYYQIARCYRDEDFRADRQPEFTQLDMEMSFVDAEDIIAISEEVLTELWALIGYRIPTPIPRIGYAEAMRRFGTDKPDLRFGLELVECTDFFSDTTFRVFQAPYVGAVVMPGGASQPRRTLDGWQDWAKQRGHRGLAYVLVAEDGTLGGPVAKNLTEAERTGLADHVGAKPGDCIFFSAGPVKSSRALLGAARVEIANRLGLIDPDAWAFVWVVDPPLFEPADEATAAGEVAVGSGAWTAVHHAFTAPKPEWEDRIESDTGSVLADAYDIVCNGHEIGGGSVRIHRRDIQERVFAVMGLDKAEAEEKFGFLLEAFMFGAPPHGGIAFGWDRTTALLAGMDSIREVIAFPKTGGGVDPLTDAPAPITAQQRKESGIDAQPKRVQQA
Type: functional
Set-up: scale not given: direction of the effect not stated beside the values

SMILES | Percent Effect [%]
Cc1cc(C)n(CC(=O)N2CCC(NS(C)(=O)=O)CC2)n1 | -2.75
CCSCC(C)NCc1nncn1C1CCCCC1 (stereo not drawn) | 1.39
COC(=O)c1ccc(S(=O)(=O)NCc2cccnc2N(C)C)cc1 | -3.4
Cc1cnn(CC(C)NCc2csc(-c3ccco3)n2)c1 (stereo not drawn) | 2.75
O=C1CC2(CCN(S(=O)(=O)C3CC3)C2)CN1c1cncnc1 (stereo not drawn) | 4.51
CN(C)c1ncnc2c1CCN(CC1CCCC1)CC2 | -1.05
CN1CCCC1CNC(=O)CCCOCc1ccccc1 (stereo not drawn) | 0.589
COc1ccc(COCC(O)CNC(=O)c2cccnc2)cc1 (stereo not drawn) | -1.27
CC(=O)c1ccc(N2CCCC(CO)(CCOc3ccccc3)C2)nc1 (stereo not drawn) | -2.11
CCn1ccnc1CN1CCN(CC(=O)NC(=O)NC2CC2)CC1 | -2.79
CNC(=O)[C@H]1CCS(=O)(=O)[C@@H]2CN(Cc3ccc(OC)cc3)C[C@H]12 | -0.605
CN(C)S(=O)(=O)N1CCC(Oc2cnccn2)CC1 | -9.05
Cc1cc(C(F)(F)F)nn1C(C)C(=O)Nc1ccncc1 (stereo not drawn) | -0.755
CC(=O)c1c(F)cccc1N1CCC(Cc2cccnc2)CC1 | 0.661
Cc1noc(C(C)C)c1C(=O)NCCCOC(C)C | 2.01
O=C(NCc1cc(=O)n2c(n1)CN(CC1CCOC1)CCC2)C1CC1 (stereo not drawn) | -1
CCn1cnnc1CNC(=O)N(C)Cc1ccc(F)c(F)c1 | -2.12
CCOc1ncccc1NC(=O)N1CCc2ccccc2C1 | 19.1
Cc1ncccc1O[C@H]1CCN(C(=O)c2cccs2)CC[C@@H]1O | 4.9
CC(OCC(F)(F)F)C(=O)Nc1ccc(-n2cncn2)nc1 (stereo not drawn) | -0.432

SMILES | Percent Effect [%]
Cc1csc(CN2CC[C@H]3C[C@H](c4nnc(C)[nH]4)O[C@@H]3C2)n1 | 1.94
CC1CN(CC(=O)Nc2cccnc2)CCN1c1nccs1 (stereo not drawn) | 0.466
O=C1CCCN1Cc1nnc2n1CCN(Cc1ccoc1)CC2 | 1.71
CC(C)(C)c1cnc(CN2CCCC2Cn2cccn2)o1 (stereo not drawn) | -3.34
O=C(CCc1nccs1)N1CCC(N2CCNC2=O)CC1 | 4.28
COc1ccc(Cl)cc1C(=O)N1CCCC(n2nc(C)nc2C)C1 (stereo not drawn) | -5.94
Cc1ccsc1CN(C)C(=O)Cn1nc(-c2ccc(F)cc2)oc1=O | 10.3
CC(C)c1nccn1-c1cccc(C2CCCN(C3CCCC3)C2)n1 (stereo not drawn) | 3.46
CC(=O)N1CCC(Cc2cnc(-c3c(C)nn(C)c3C)cn2)C1 (stereo not drawn) | -3.46
O=C(NCC(F)(F)F)C1CSCN1S(=O)(=O)c1ccc(F)cc1 (stereo not drawn) | -3.86
C[C@@H]1CN(C(=O)c2ccc(C#N)nc2)C[C@@]1(O)C1CC1 | 0.0335
CN(C)C(=O)CO[C@H]1CN(Cc2ccc(F)cc2)[C@@H]2CCCO[C@H]12 | 5.68
CCn1cnnc1CNC(=O)N1CCC(C(=O)NC)CC1 | -8.1
Cc1noc(CN2CCC(c3ccnn3CCO)CC2)n1 | -2.2
Cc1noc(C)c1-c1cncc(C2CCCN2Cc2cncnc2)n1 (stereo not drawn) | -2.78
O=C(NCCC(=O)N1CCCc2ccccc21)c1c(O)cc(F)cc1F | -3.63
CC(=O)N1CC(=O)N(c2ccccc2)CC12CCN(Cc1cccs1)C2 (stereo not drawn) | 2.3
Cn1cc(Br)c(=O)c(NS(=O)(=O)c2ccc(F)cc2)c1 | -2.87
CN(Cc1nc(-c2ccco2)no1)C1CCCN(c2cccnn2)C1 (stereo not drawn) | -3.2

Each compound was assayed against Shiga toxin 2 (Escherichia coli O157:H7) (UniProt P09385+P09386) (assay: E. coli 0.157:H7 Shiga Toxin SOP - stx2 screening assay). Conditions: 30 µM.
Type: functional
Set-up: scale not given: direction of the effect not stated beside the values

SMILES | Percent Effect [%]
Cc1cc(C)n(CC(=O)N2CCC(NS(C)(=O)=O)CC2)n1 | 32.8
CCSCC(C)NCc1nncn1C1CCCCC1 (stereo not drawn) | 13.1
COC(=O)c1ccc(S(=O)(=O)NCc2cccnc2N(C)C)cc1 | 12
Cc1cnn(CC(C)NCc2csc(-c3ccco3)n2)c1 (stereo not drawn) | 1.53
O=C1CC2(CCN(S(=O)(=O)C3CC3)C2)CN1c1cncnc1 (stereo not drawn) | -33.9
CN(C)c1ncnc2c1CCN(CC1CCCC1)CC2 | -5.38
CN1CCCC1CNC(=O)CCCOCc1ccccc1 (stereo not drawn) | 23.4
COc1ccc(COCC(O)CNC(=O)c2cccnc2)cc1 (stereo not drawn) | -12.2
CC(=O)c1ccc(N2CCCC(CO)(CCOc3ccccc3)C2)nc1 (stereo not drawn) | -9.89
CCn1ccnc1CN1CCN(CC(=O)NC(=O)NC2CC2)CC1 | 24.4
CNC(=O)[C@H]1CCS(=O)(=O)[C@@H]2CN(Cc3ccc(OC)cc3)C[C@H]12 | 3.61
CN(C)S(=O)(=O)N1CCC(Oc2cnccn2)CC1 | -9.23
Cc1cc(C(F)(F)F)nn1C(C)C(=O)Nc1ccncc1 (stereo not drawn) | -29.5
CC(=O)c1c(F)cccc1N1CCC(Cc2cccnc2)CC1 | -24.5
Cc1noc(C(C)C)c1C(=O)NCCCOC(C)C | -6.05
O=C(NCc1cc(=O)n2c(n1)CN(CC1CCOC1)CCC2)C1CC1 (stereo not drawn) | -24.3
CCn1cnnc1CNC(=O)N(C)Cc1ccc(F)c(F)c1 | 18.2
CCOc1ncccc1NC(=O)N1CCc2ccccc2C1 | 3.47
Cc1ncccc1O[C@H]1CCN(C(=O)c2cccs2)CC[C@@H]1O | 6.92
CC(OCC(F)(F)F)C(=O)Nc1ccc(-n2cncn2)nc1 (stereo not drawn) | 13.4

SMILES | Percent Effect [%]
Cc1csc(CN2CC[C@H]3C[C@H](c4nnc(C)[nH]4)O[C@@H]3C2)n1 | 0.515
CC1CN(CC(=O)Nc2cccnc2)CCN1c1nccs1 (stereo not drawn) | 7.04
O=C1CCCN1Cc1nnc2n1CCN(Cc1ccoc1)CC2 | -17.6
CC(C)(C)c1cnc(CN2CCCC2Cn2cccn2)o1 (stereo not drawn) | 0.322
O=C(CCc1nccs1)N1CCC(N2CCNC2=O)CC1 | -16.6
COc1ccc(Cl)cc1C(=O)N1CCCC(n2nc(C)nc2C)C1 (stereo not drawn) | 7.05
Cc1ccsc1CN(C)C(=O)Cn1nc(-c2ccc(F)cc2)oc1=O | -7.45
CC(C)c1nccn1-c1cccc(C2CCCN(C3CCCC3)C2)n1 (stereo not drawn) | 3.04
CC(=O)N1CCC(Cc2cnc(-c3c(C)nn(C)c3C)cn2)C1 (stereo not drawn) | -8.45
O=C(NCC(F)(F)F)C1CSCN1S(=O)(=O)c1ccc(F)cc1 (stereo not drawn) | -29.9
C[C@@H]1CN(C(=O)c2ccc(C#N)nc2)C[C@@]1(O)C1CC1 | -1.27
CN(C)C(=O)CO[C@H]1CN(Cc2ccc(F)cc2)[C@@H]2CCCO[C@H]12 | -22
CCn1cnnc1CNC(=O)N1CCC(C(=O)NC)CC1 | -16.1
Cc1noc(CN2CCC(c3ccnn3CCO)CC2)n1 | 4.21
Cc1noc(C)c1-c1cncc(C2CCCN2Cc2cncnc2)n1 (stereo not drawn) | 0.369
O=C(NCCC(=O)N1CCCc2ccccc21)c1c(O)cc(F)cc1F | -9.36
CC(=O)N1CC(=O)N(c2ccccc2)CC12CCN(Cc1cccs1)C2 (stereo not drawn) | -33.9
Cn1cc(Br)c(=O)c(NS(=O)(=O)c2ccc(F)cc2)c1 | -1.63
CN(Cc1nc(-c2ccco2)no1)C1CCCN(c2cccnn2)C1 (stereo not drawn) | -26.8

— ChEMBL document CHEMBL3988442, “University of Dundee, Small-Polar-MMV Screening Library” (2021)
